Experimental data reported in PubChem BioAssay (EPA / NIEHS).
Results filed as inconclusive are left out. A structure can be active in one record and inactive in another. The source made the active and inactive calls. How the source made its calls: active means hit-call score of the fitted dose curve at least 0.9, where 1 is the maximum; inconclusive means response in the unintended direction; inactive means score below 0.9.

Assays:
[1] = LTEA_HepaRG_LDH_cytotoxicity: Cytotoxicity Assessment in the Life Technologies and Expression Analysis (LTEA) Assay (AID 2283563);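 on AC50: LDH activity released into spent culture medium as a marker of cell death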
Summary of the method: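 Differentiated HepaRG cells in serum-free induction medium, exposed 48 h in duplicate to 8 half-log concentrations up to 100 uM in 0.5% DMSO. Cytotoxicity from LDH measured in spent medium, fit relative to DMSO.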

[2] = ATG_XTT_Cytotoxicity: Cytotoxicity Assessment in the Attagene TRANS-FACTORIAL HepG2 Assay (AID 2283584)
Summary of the method: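 HepG2 cells transiently transfected with GAL4-UAS multiple reporter units, dosed 24 h; cytotoxicity read by XTT as loss of signal versus DMSO baseline.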

[3] = Tanguay_ZF_120hpf_MORT_legacy: (Legacy) Oregon State University Tanguay Lab 120 Hour Post-fertilization zebrafish Assay for Mortality (AID 2283633);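 on AC50: fitted as increase in binary mortality versus DMSO negative control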
Summary of the method: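 Dechorionated Tropical 5D wild-type zebrafish embryos, one per well from 6 hpf, static exposure in 0.64% DMSO at 28C until 120 hpf. Mortality scored as binary by brightfield microscopy at 24 and 120 hpf.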

[4] = Tanguay_ZF_120hpf_YSE_legacy: (Legacy) Oregon State University Tanguay Lab 120 Hour Post-fertilization zebrafish Assay for Yolk Sac Edema (AID 2283634)
Summary of the method: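 Dechorionated Tropical 5D wild-type zebrafish embryos were exposed statically, one per well, from 6 to 120 hpf at 28C in 0.64% DMSO. Yolk sac edema was scored present/absent by brightfield at 120 hpf, and dead embryos were excluded.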

[5] = Tanguay_ZF_120hpf_AXIS_legacy: (Legacy) Oregon State University Tanguay Lab 120 Hour Post-fertilization zebrafish Assay for Body Axis Malformation (AID 2283635)
Summary of the method: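 Dechorionated wild-type Tropical 5D zebrafish embryos, one per well, statically exposed from 6 hpf to 120 hpf at 28C in 0.64% DMSO final. Body axis malformation scored present/absent by brightfield microscopy at 120 hpf; dead embryos excluded.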

[6] = Tanguay_ZF_120hpf_EYE_legacy: (Legacy) Oregon State University Tanguay Lab 120 Hour Post-fertilization zebrafish Assay for Eye Malformation (AID 2283636);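 further: binary presence or absence of eye malformation scored by brightfield in 120 hpf larvae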
Summary of the method: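 Dechorionated Tropical 5D zebrafish embryos, one per well from 6 hpf, static exposure to 120 hpf at 28C, 0.64% DMSO. Eye malformation scored present/absent by brightfield; dead embryos not scored.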

[7] = Tanguay_ZF_120hpf_SNOU_legacy: (Legacy) Oregon State University Tanguay Lab 120 Hour Post-fertilization zebrafish Assay for Snout Malformation (AID 2283637)
Summary of the method: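 Dechorionated tropical 5D wild-type zebrafish embryos exposed statically from 6 to 120 hpf at 28C, one per well, in 0.64% DMSO. Snout malformation scored as present/absent by brightfield at 120 hpf; dead embryos not scored.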

[8] = Tanguay_ZF_120hpf_JAW_legacy: (Legacy) Oregon State University Tanguay Lab 120 Hour Post-fertilization zebrafish Assay for Jaw Malformation (AID 2283638)
Summary of the method: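 Dechorionated Tropical 5D wild-type zebrafish embryos, one per well, exposed statically from 6 hpf to 120 hpf at 28C in 0.64% DMSO. Jaw malformation was scored by brightfield microscopy as present or absent. It was not scored in dead embryos.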

[9] = Tanguay_ZF_120hpf_OTIC_legacy: (Legacy) Oregon State University Tanguay Lab 120 Hour Post-fertilization zebrafish Assay for Otic Vesicle Malformation (AID 2283639)
Summary of the method: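 Otic vesicle malformation is read as a yes/no morphology call at 120 hpf. Exposure is static at 28C with 0.64% (vol/vol) DMSO; embryos that die are excluded from non-mortality endpoints.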

[10] = Tanguay_ZF_120hpf_SOMI_legacy: (Legacy) Oregon State University Tanguay Lab 120 Hour Post-fertilization zebrafish Assay for Somite Malformation (AID 2283647)
Summary of the method: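 Dechorionated Tropical 5D wild-type zebrafish embryos, one per well from 6 hpf, statically exposed at 28C to 120 hpf in 0.64% DMSO; somite malformation scored present/absent by brightfield; trimethyltin 5 uM positive control; dead embryos not scored.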

[11] = TOX21_p53_BLA_p2_viability: Viability Assessment in the Tox21 HCT-116 p53 Agonism Beta-lactamase Assay, Phase 2 (AID 2283591);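 further: compound exposure lasted 16 h at 37 °C; actives lower the ATP signal meaning cytotoxicity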
Summary of the method: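 HCT116 p53-bla cells, 4000/well, dosed after 5 h plating (217-fold dilution of DMSO stocks) and incubated 16 h at 37C. Viability taken as cellular ATP by CellTiter-Glo luminescence after 30 min RT; signal loss marks cytotoxicity.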

[12] = biological target: Cellular tumor antigen p53 (Homo sapiens) (UniProt P04637); assay: TOX21_p53_BLA_p2_ratio: Tox21 HCT-116 p53 Agonism Beta-lactamase Assay, Ratio, Phase 2 (AID 2283592)
Summary of the method: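 HCT-116 cells with p53-responsive beta-lactamase reporter, 4000 cells/well, preincubated 5 h, then compound in DMSO (217-fold dilution) for 16 h at 37C. CCF4-AM substrate 2 h at room temperature; 460/530 nm emission ratio fitted upward versus DMSO.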

[13] = TOX21_p53_BLA_p3_viability: Viability Assessment in the Tox21 HCT-116 p53 Agonism Beta-lactamase Assay, Phase 3 (AID 2283593);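 further: cells exposed to compound for 16 h before reading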
Summary of the method: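 HCT116 cells, 4000/well, dosed 5 h after plating by pin transfer (217-fold dilution from DMSO stock) and incubated 16 h at 37C, 5% CO2. Viability read as ATP luminescence with CellTiter-Glo after 30 min at room temperature.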

[14] = biological target: Cellular tumor antigen p53 (Homo sapiens) (UniProt P04637); assay: TOX21_p53_BLA_p3_ratio: Tox21 HCT-116 p53 Agonism Beta-lactamase Assay, Ratio, Phase 3 (AID 2283596)
Summary of the method: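 HCT116 p53-bla cells (4000/well) given compound in DMSO (217-fold dilution) after 5 h, incubated 16 h at 37C. CCF4-AM substrate 2 h at room temperature; 460/530 nm emission ratio, gain fitted against DMSO.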

[15] = TOX21_p53_BLA_p4_viability: Viability Assessment in the Tox21 HCT-116 p53 Agonism Beta-lactamase Assay, Phase 4 (AID 2283597);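 further: hits lower the luminescence signal meaning cytotoxicity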
Summary of the method: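 HCT-116 p53-bla cells, 4000/well, dosed after 5 h attachment and incubated 16 h at 37 °C, 5% CO2. Viability from CellTiter-Glo ATP luminescence after 30 min at room temperature, taken after the beta-lactamase read; loss of signal indicates cytotoxicity.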

[16] = biological target: Cellular tumor antigen p53 (Homo sapiens) (UniProt P04637); assay: TOX21_p53_BLA_p5_ratio: Tox21 HCT-116 p53 Agonism Beta-lactamase Assay, Ratio, Phase 5 (AID 2283599)
Summary of the method: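 HCT-116 p53-bla cells (4000/well) plated 5 h, dosed with compound (217-fold DMSO dilution) for 16 h at 37 C; CCF4-AM substrate 2 h at room temperature. Activity is the 460/530 nm emission ratio (405 nm excitation), fitted in gain-of-signal direction versus DMSO.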

[17] = biological target: Cellular tumor antigen p53 (Homo sapiens) (UniProt P04637); assay: TOX21_p53_BLA_p4_ratio: Tox21 HCT-116 p53 Agonism Beta-lactamase Assay, Ratio, Phase 4 (AID 2283601)
Summary of the method: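 HCT-116 p53 beta-lactamase reporter cells (4000/well) preincubated 5 h, then compound (217-fold dilution of DMSO stock) for 16 h at 37C. CCF4-AM substrate added 2 h at room temperature; 460/530 nm emission ratio fitted upward versus DMSO.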

[18] = Tanguay_ZF_120hpf_PE_legacy: (Legacy) Oregon State University Tanguay Lab 120 Hour Post-fertilization zebrafish Assay for Pericardial Edema (AID 2283640)
Summary of the method: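 Tropical 5D wild-type zebrafish embryos were statically exposed until 120 hpf at 28C, with 0.64% DMSO final. Pericardial edema was scored by brightfield as present or absent; endpoints were not scored in dead embryos.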

[19] = Tanguay_ZF_120hpf_BRAI_legacy: (Legacy) Oregon State University Tanguay Lab 120 Hour Post-fertilization zebrafish Assay for Brain Malformation (AID 2283641)
Summary of the method: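 Tropical 5D wild-type zebrafish embryos exposed statically until 120 hpf at 28C, 0.64% DMSO final, sealed and dark. Brain malformation scored present/absent by brightfield at 120 hpf; dead embryos excluded. Trimethyltin chloride 5uM positive control.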

[20] = TOX21_p53_BLA_p5_viability: Viability Assessment in the Tox21 HCT-116 p53 Agonism Beta-lactamase Assay, Phase 5 (AID 2283600)
Summary of the method: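 HCT-116 p53 beta-lactamase reporter cells, 4000/well, were exposed to compound (pin transfer, 217-fold dilution) for 16 hours at 37C. Cellular ATP was read by CellTiter-Glo luminescence after 30 min at room temperature.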

Measured: AC50

Cellular tumor antigen p53 (Homo sapiens), sequence (P04637 whole entry, looked up): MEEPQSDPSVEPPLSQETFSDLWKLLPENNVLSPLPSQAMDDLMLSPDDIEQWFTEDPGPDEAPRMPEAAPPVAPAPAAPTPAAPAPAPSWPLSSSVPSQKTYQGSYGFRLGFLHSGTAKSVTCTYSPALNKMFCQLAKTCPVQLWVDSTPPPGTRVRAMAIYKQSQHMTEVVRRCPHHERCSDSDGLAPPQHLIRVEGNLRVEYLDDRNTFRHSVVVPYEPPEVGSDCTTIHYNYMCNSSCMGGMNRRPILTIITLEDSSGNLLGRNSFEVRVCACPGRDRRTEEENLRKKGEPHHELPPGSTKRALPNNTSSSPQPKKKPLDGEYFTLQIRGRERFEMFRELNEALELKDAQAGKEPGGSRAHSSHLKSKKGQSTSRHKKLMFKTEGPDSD

COCC(C)OCC(C)OCC(C)O (stereo unspecified)
inactive: [1] | [2] | [3] | [4] | [5] | [6] | [7] | [8] | [9] | [10]

O=c1c(-c2ccc(O)cc2)coc2cc(O)cc(O)c12
inactive: [1] | [11] | [12] | [13] | [14] | [15] | [16] | [17] | [4] | [5] | [6] | [7] | [8] | [9] | [18] | [10]
active: [12] 18 µM | [3] 26.1 µM

c1ccc(C[n+]2cccc3ccccc32)cc1
inactive: [2] | [11] | [12] | [13] | [14] | [17] | [3] | [4] | [5] | [6] | [8] | [9] | [19] | [10]
active: [1] 34.4 µM

Cc1cccc2ccccc12
inactive: [1] | [11] | [12] | [13] | [14] | [15] | [20] | [17] | [3] | [4] | [5] | [6] | [8] | [9] | [18] | [19] | [10]

O=C1O[C@H]([C@@H](O)CO)C(O)=C1O
inactive: [1] | [11] | [12] | [13] | [14] | [15] | [16] | [20] | [17] | [3] | [5] | [6] | [7] | [10]

CN(C)C(=O)C1(N2CCCCC2)CCN(CC[C@@]2(c3ccc(Cl)c(Cl)c3)CN(C(=O)c3ccccc3)CCO2)CC1
inactive: [4] | [5] | [6] | [7] | [8] | [9] | [18] | [19] | [10]
active: [1] 20 µM | [11] 37.8 µM | [12] 70.9 µM | [13] 70.5 µM | [14] 82.3 µM | [15] 34 µM | [16] 82 µM | [17] 48.5 µM | [3] 16.4 µM

COc1ccc2cc(S(=O)(=O)N[C@H](CC(=O)N[C@H](Cc3ccc(CN4[C@H](C)CCC[C@@H]4C)cc3)C(=O)N(C)C(C)C)c3ccc4c(c3)OCO4)ccc2c1
inactive: [14] | [3] | [4] | [5] | [6] | [7] | [8]
active: [1] 20.7 µM | [11] 74.2 µM | [12] 70.3 µM | [13] 84.8 µM | [15] 60.6 µM | [20] 56.7 µM | [17] 72.1 µM
